This is a sample that favours compounds with a hit; in the whole collection about 1.2% have one here.
NSD2 inh: NSD2 (human) methyltransferase inhibition; AID 743445; 0.54% of 310,000 active; NSD2 peptide methylation, AlphaScreen, 120 min; O96028; inhibition, % at 12.5 µM; in the data active = inhibition above about 50%
RAD52 inh: inhibitors of human RAD52 DNA annealing; recombinant RAD52 DNA annealing, FRET fluorescence; inhibition, % at 18.7 µM; 0.46% of 360,000 active;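 active = every replicate showing at least 50% inhibition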
Glyco luc inh: N-linked glycosylation inhibition; reporter increase, % at 12.5 µM; 0.23% of 360,000 active; AID 588692; D54 ERlucT glycosylation luciferase reporter, 24 h; percent of 100 nM tunicamycin response;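 active = mean luciferase reporter signal, scaled so untreated is 0 and the glycosylation-blocking control 100, at or above a set limit in every replicate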;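 also: luciferase carries N-glycosylation sites so blocking glycosylation raises the light; 0% = median of neutral control wells and 100% = median of 100 nM tunicamycin wells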
RAD54 inh: RAD54 (human) branch migration inhibition; AID 602329; RAD54 Holliday junction branch migration, FAM/BHQ fluorescence; 0.14% of 360,000 active; inhibition, % at 10.4 µM;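 active = mean normalized replicate activity at least 40 and at least half of replicates scoring 40 or more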;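 also: 0% = median of neutral control wells and 100% = median of positive control wells; inhibitors cause a drop in the FAM fluorescence signal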
Target sequence (Q92698 whole entry, looked up): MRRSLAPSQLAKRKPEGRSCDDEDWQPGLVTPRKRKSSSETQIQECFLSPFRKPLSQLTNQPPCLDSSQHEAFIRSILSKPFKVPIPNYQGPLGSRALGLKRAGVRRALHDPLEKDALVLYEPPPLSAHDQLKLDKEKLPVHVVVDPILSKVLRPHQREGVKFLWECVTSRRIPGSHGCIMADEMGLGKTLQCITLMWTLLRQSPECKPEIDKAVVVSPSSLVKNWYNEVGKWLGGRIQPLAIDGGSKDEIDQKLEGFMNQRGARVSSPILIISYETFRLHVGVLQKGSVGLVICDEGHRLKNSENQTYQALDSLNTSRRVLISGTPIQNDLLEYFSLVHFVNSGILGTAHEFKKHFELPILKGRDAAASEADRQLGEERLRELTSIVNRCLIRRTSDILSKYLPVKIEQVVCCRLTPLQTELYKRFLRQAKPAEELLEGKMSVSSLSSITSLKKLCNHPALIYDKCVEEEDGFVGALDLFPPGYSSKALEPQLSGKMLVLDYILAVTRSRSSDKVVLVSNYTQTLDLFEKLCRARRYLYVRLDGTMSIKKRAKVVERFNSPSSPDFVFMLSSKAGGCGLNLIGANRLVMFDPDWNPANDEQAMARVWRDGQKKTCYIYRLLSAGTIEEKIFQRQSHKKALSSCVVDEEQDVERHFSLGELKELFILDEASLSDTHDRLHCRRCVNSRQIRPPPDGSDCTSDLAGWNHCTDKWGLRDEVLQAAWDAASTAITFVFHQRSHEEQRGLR
Casp6 inh: inhibitors of human caspase-6 | purified caspase-6, Z-VEID-R110 cleavage fluorescence | inhibition, % at 12.5 µM | 0.53% of 350,000 active | P55212;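 active = mean inhibition across replicates at least about 35%, with every replicate also reaching that limit, limit read from the data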;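 also: 0% = median of neutral control wells and 100% = no fluorescence left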
* = called active by the depositor; . = no result given; ! = a repeat was not active.

SMILES	NSD2 inh	RAD52 inh	Glyco luc inh	RAD54 inh	Casp6 inh
OC[C@@H]1[C@H](c2ccc(/C=C/c3ccccc3)cc2)[C@H]2CN(Cc3cccnc3)CCCCN12	.	59*	.	5	-1
CC(C)(C=O)C1=CC(=O)c2ccccc2C1=O	92*	-2	7	.	35
Cc1cc(Br)cc2c(C(=O)Nc3c(C)n(C)n(-c4ccccc4)c3=O)cc(-c3cccs3)nc12	.	.	41*	.	.
Oc1ccc(Nc2nc3ccccc3nc2Nc2ccc(O)cc2)cc1	7	.	50*	-1	.
C[C@@H]1CN([C@H](C)CO)C(=O)c2cc(NC(=O)CCCCCC(=O)Nc3ccccc3N)ccc2O[C@@H]1CN(C)Cc1ccccc1	.	14	.	.	1
C[C@H](CO)N1C[C@H](C)[C@@H](CN(C)Cc2ccc(-c3ccccc3)cc2)OCc2ccccc2-c2c(n(C)c3ccccc23)C1=O	.	80*	.	.	0
COc1ccc(NC(=S)NC23CN4CN(CN(C4)C2)C3)cc1	0	.	4	1	.
CCCCNc1c([N+](=O)[O-])ncn1C	-6	-8	0	-6	1
CC(C)C#Cc1ccc([C@@H]2[C@@H](CO)N3C(=O)CN(C(=O)Cc4ccccc4)C[C@H]23)cc1	.	-16	.	.	-1
O=C(O)/C(=C\c1cccc([N+](=O)[O-])c1)c1ccc(S(=O)(=O)N2CCCCC2)s1	4	-2	2	.	41*
CC(=O)c1ccc(S(=O)(=O)Nc2c(C)nn(C)c2C)cc1	10	-9	2	.	43*
C[C@@H]1CN([C@H](C)CO)C(=O)Cc2cc(NC(=O)Cn3cnnn3)ccc2O[C@@H]1CN(C)Cc1ccncc1	.	3	.	-6	0
O=C(C1CCCC1)N1C[C@@H]2N[C@H](C1)C2c1ccc(-c2ccccc2F)cc1 (stereo not given in full)	.	-22	.	.	2
Cc1noc(C)c1S(=O)(=O)Nc1cccc2c1O[C@@H](CN(C)Cc1ccc(C(=O)O)cc1)[C@@H](C)CN([C@H](C)CO)C2=O	.	-12	.	1	-3
O=C(O)/C=C/C(=O)Nc1ccc(C2(c3ccc(NC(=O)/C=C/C(=O)O)cc3)c3ccccc3-c3ccccc32)cc1	6	-30	1	-7	47*
CCS(=O)(=O)N1CC2(CN(C(=O)Cc3ccccn3)[C@H](CO)c3[nH]c4cc(OC)ccc4c32)C1	.	5	.	.	1
C[C@@H]1CCCCO[C@H](CN(C)Cc2ccc3c(c2)OCO3)[C@@H](C)CN([C@@H](C)CO)C(=O)c2cc(NC(=O)Nc3ccc(C(F)(F)F)cc3)ccc2O1	.	61*	.	3	0
CCN(CC)c1nc(N)c2c(N)nc(OC)cc2c1C#N	.	3	-1	-6	51*
Cc1ccc(S(=O)(=O)Nc2cc(-c3nn(C)c(=O)c4ccccc34)ccc2N2CCOCC2)cc1	-8	2	45*	-2	1
C/C(=N/NC(=O)c1cc(O)c(O)c(O)c1)c1ccc([N+](=O)[O-])cc1	17	14	1	.	74*
O=C(Nc1ccc(Cl)cc1)N1[C@@H]2CNC[C@H]1C2c1ccc(/C=C/c2ccccc2)cc1 (stereo not given in full)	.	67*!	.	.	3
C[C@H](CO)N1C[C@H](C)[C@@H](CN(C)Cc2ccncc2)Oc2cc(C3=CCCCC3)ccc2S1(=O)=O	.	-6	.	0	0
Cc1ccccc1-c1cnc2c(c1)C(=O)N([C@H](C)CO)C[C@H](C)[C@@H](CN(C)CC1CCCC1)O2	.	-12	.	4	1
COc1ccc(CN(C)C[C@@H]2Oc3ccc(NC(=O)Nc4ccc(OC)cc4)cc3C(=O)N([C@@H](C)CO)C[C@H]2C)cc1	.	16	.	62*	3
COc1ccccc1CCC(=O)Nc1ccc2c(c1)c(=O)n(C)n2-c1cccs1	-2	-11	34*	4	3
SMILES	NSD2 inh	RAD52 inh	Glyco luc inh	RAD54 inh	Casp6 inh
CC1=NN(c2ccccc2)C(=O)/C1=C\C=C\c1ccccc1	5	-9	11	-7	-5
Cc1ccc(NC(=O)CN2C(=O)S/C(=C/c3ccc(-c4cc(C(=O)O)ccc4C)o3)C2=O)cc1C	6	.	1	-5	.
CCNC(=O)C[C@H]1CC[C@H](NS(=O)(=O)c2ccc(C)cc2)[C@H](CO)O1	.	5	.	-19	-3
CC1=NN(c2ccc(C)c(C)c2)C(=O)/C1=C\C=C\c1ccc([N+](=O)[O-])o1	3	-14	-15	.	47*
O=C(Nc1ccc(Cl)cc1)N1[C@@H]2CNC[C@H]1C2c1ccc(-c2ccccc2)cc1 (stereo not given in full)	.	58*!	.	.	-1
CS(=O)(=O)Nc1ccc2c(c1)[C@H]1C[C@H](CC(=O)NC3CCCC3)O[C@H](CO)[C@H]1O2	.	-14	.	4	-2
C[C@H]1CN([C@@H](C)CO)S(=O)(=O)c2ccc(-c3ccc(C(=O)N(C)C)cc3)cc2O[C@H]1CN(C)C(=O)C1CCCCC1	.	-12	.	8	-2
COc1cc(-n2c(C)nc3cc(C(=O)O)ccc32)cc(OC)c1OC	-1	-20	4	4	.
Cn1c(=O)[nH]c(=O)c2c1nc(N/N=C/c1cccnc1)n2Cc1ccc(Cl)cc1	0	-17	53*	-3	0
C[C@@H]1CCCCO[C@H](CN(C)C(=O)NC2CCCCC2)[C@H](C)CN([C@H](C)CO)C(=O)c2cc(NC(=O)C3CCCCC3)ccc2O1	.	-11	.	6	4
O=C(NCCCN1CCOCC1)c1c(O)c2cc(Br)cc(Br)c2[nH]c1=O	.	.	1	4	.
COc1cc(/C=C2\SC(=S)N(CCC(=O)N3CCCCC3)C2=O)cc(OC)c1OC	.	-18	70*	-9	3
CCCNC(=O)C[C@H]1CC[C@H]2[C@H](COc3ccc(NC(=O)NC(C)C)cc3C(=O)N2C)O1	.	9	.	-8	-2
O=C(O)c1cccc(Cn2c(Cl)c(/C=N/NC(=O)c3ccccc3)sc2=O)c1	1	.	-2	-7	.
CN1CCN(C(=O)c2cccc(-c3cc(O)c4ncccc4c3)c2)CC1	.	20	-2	2	.
CO[C@@H]1CN(C)C(=O)c2cc(NC(=O)Nc3ccccc3F)ccc2OC[C@@H](C)NC[C@@H]1C	.	15	.	5	.
Cc1[nH]ccc(=O)c1OCc1ccccc1	.	.	1	-13	.
Cc1noc(C)c1NC(=O)Nc1ccc2c(c1)C(=O)N(C)[C@@H]1CC[C@@H](CC(=O)NCc3ccc(Cl)cc3)O[C@H]1CO2	.	14	.	-2	0
Cc1ccc(NC2=C(NCCO)C(=O)c3ccccc3C2=O)cc1	65*	.	4	.	.
C[C@@H]1CCCCO[C@@H](CN(C)C(=O)Nc2cccc3ccccc23)[C@H](C)CN([C@@H](C)CO)C(=O)c2cc(N(C)C)ccc2O1	.	56*	.	-11	-3
COc1ccc2[nH]c3c(NCCN(C(C)C)C(C)C)ncnc3c2c1	49	.	23	32	.
CC1CN(C(=O)c2cc(-c3ccncc3)nc3ccccc23)CC(C)O1 (stereo not given)	-7	-13	45*	3	0
CC(=O)c1ccc(C(=O)N(CCN(C)C)c2nc3c(Cl)cccc3s2)cc1	9	29	2	28	-3
COc1ccc(S(=O)(=O)N(C)C[C@H]2OCCCC[C@@H](C)Oc3ccc(NC(=O)NC4CCCCC4)cc3C(=O)N([C@@H](C)CO)C[C@@H]2C)cc1	.	-25	.	1	-2
CCOc1ccc(S(=O)(=O)Nc2cc(SCC(=O)O)c(O)c3ccccc23)cc1	.	-19	9	0	88*
COc1ccc(OC)c(N(CC(=O)Nc2ccccc2)S(C)(=O)=O)c1	-2	-7	2	1	37*

Compound activity deposited in PubChem BioAssay by Broad Institute.
